# Experimental data from PubChem BioAssay AID588342 (National Center for Advancing Translational Sciences (NCATS), 2011).
# Among all 360,000 compounds or so, about 25,000 (6.9%) were called active. Another 9% or so got no clear call; they are omitted. Calls follow the shape of the dose curve; as a rule, active = well fitted inhibition curve with a large enough effect; inconclusive = small, poorly fitted or top-dose-only effect; inactive = flat fitted curve, though single readings scatter. The entries come from a sample that favours actives as a whole. Entries that show only a call come without a potency.
# Molecular target: Luciferin 4-monooxygenase (Photinus pyralis) (UniProt P08659)
# Assay: qHTS profiling assay for firefly luciferase inhibitor/activator using purifed enzyme and Km concentrations of substrates (counterscreen for miR-21 project); also: nearly all actives have a fitted effect of over 55% in size
# Settings: purified FLuc, luminescence inhibition; series mostly up to 57.5 µM
# Procedure, shortened: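 Purified P. pyralis luciferase, 10 nM final, with Km-level 10 uM D-luciferin and 10 uM ATP in 50 mM Tris acetate pH 7.5, 10 mM Mg acetate, 0.01% Tween-20, 0.05% BSA; 6-point qHTS titration about 60 µM downward; luminescence read.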
# Potency is read from the fitted curve at half-maximal effect.
# Luciferin 4-monooxygenase (Photinus pyralis), sequence (P08659 whole entry, looked up): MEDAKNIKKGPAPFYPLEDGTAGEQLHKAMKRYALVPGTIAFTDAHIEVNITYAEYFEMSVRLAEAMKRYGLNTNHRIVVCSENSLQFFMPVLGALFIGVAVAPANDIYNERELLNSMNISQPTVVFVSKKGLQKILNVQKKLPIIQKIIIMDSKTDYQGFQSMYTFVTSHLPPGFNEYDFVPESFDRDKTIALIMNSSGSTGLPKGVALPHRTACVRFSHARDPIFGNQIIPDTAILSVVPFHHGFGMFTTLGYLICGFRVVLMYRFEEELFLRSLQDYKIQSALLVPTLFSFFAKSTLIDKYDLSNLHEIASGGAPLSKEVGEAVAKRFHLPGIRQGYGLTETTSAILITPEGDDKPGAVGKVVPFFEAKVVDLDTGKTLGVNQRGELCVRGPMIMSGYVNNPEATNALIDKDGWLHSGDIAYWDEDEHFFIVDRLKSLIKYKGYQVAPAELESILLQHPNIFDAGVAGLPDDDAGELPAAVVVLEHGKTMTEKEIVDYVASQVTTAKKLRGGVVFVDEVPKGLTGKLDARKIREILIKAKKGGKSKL
row,SMILES,Potency
1,C=CCn1c(SCc2ccc(C(=O)NCCO)cc2)nc2ccccc2c1=O,inactive
2,Cc1ccc(-c2nnc(Nc3ccc(OCC(N)=O)cc3)c3ccccc23)cc1S(=O)(=O)NCC1CCCO1 (stereo not drawn),inactive
3,COc1ccc(-c2nn(CC(=O)Nc3ccccc3F)c3c2cnc2ccc(F)cc23)cc1,inactive
4,CCOC(=O)c1ccc(CS(=O)c2ccc(Cl)cc2)o1 (stereo not drawn),inactive
5,O=C(c1ccccc1)c1ccc(C(=O)N2CCN(c3ccccc3)CC2)cc1,inactive
6,O=C(NCC1CCCO1)c1ccccc1-c1nc(-c2ccccc2Cl)no1 (stereo not drawn),12 µM (active)
7,C/C(=N\NC(=O)c1cccnc1)c1ccc(-n2ccnc2)cc1,inactive
8,COC(=O)c1cnc(N2CCN(c3ccccc3OC)CC2)c2ccccc12,inactive
9,CCc1ccc(Oc2coc3cc(O)ccc3c2=O)cc1,23.9 µM (active)
10,O=C(NCC(=O)N(Cc1cccs1)C(C(=O)NC1CCCCC1)c1ccco1)c1cccs1 (stereo not drawn),inactive
11,COc1ccc(CCN(Cc2cc3cccc(C)c3[nH]c2=O)C(=O)N2CCCC2)cc1OC,inactive
12,O=C(OCC(=O)N1CCCCCC1)c1cnc(Cl)c(Cl)c1,inactive
13,COc1cccc(CNC(=O)C2CCN(S(=O)(=O)c3ccc4c(ccn4C)c3)CC2)c1,inactive
14,O=C(Nc1ccc2oc(-c3ccccc3F)nc2c1)c1ccco1,6.01 µM (active)
15,O=C(CN1C(=O)S/C(=C\c2ccccc2F)C1=O)NCCCn1ccnc1,inactive
16,O=C(CCc1nc2ccccc2c(=O)[nH]1)OCC(=O)c1cccc(Cl)c1,inactive
17,Cc1ccc(NS(=O)(=O)c2ccc3c(c2)CC(=O)N3)cc1Cl,inactive
18,O=C(Nc1ccc(Cl)cn1)c1ccc2c(c1)OCCO2,1.35 µM (active)
19,NC1=NC(=O)S/C1=C\c1ccc(O)cc1,inactive
20,Cc1sc2ncnc(N3CCC(C(=O)Nc4nc5ccc(Cl)cc5s4)CC3)c2c1C,15.1 µM (active)
21,CN(CC(=O)Nc1ccc(F)c(F)c1F)C(=O)C1CC(=O)N(C2CCCC2)C1 (stereo not drawn),inactive
22,COC(=O)c1scc(S(=O)(=O)C(C)(C)C)c1-n1cccc1,inactive
23,CC(C)CNC(=S)Nc1ccc(F)cc1,inactive

row,SMILES,Potency
1,COc1ccc(C)cc1NC(=S)N1CCOCC1,inactive
2,CCc1cc2c(cc3c(=O)n(CC(=O)N4CCN(c5cc(Cl)ccc5C)CC4)nc(CC)n32)s1,inactive
3,CCc1cccc(CC)c1NC(=O)COc1ccccc1C(=O)c1cc(C#N)c(=O)n(C2CCCCC2)c1,inactive
4,CCc1ccc(CN(C)C(=O)CCc2nnc(-c3ccc(-c4ccccc4)cc3)o2)nc1,13.5 µM (active)
5,Cc1cc(C)c(NC(=O)CCc2c(C)nc3c(c(C)nn3C(C)(C)C)c2C)c(C)c1,inactive
6,O=C(/C=C/c1ccc(Cl)cc1)N1CCN(c2ccccc2[N+](=O)[O-])CC1,inactive
7,O=c1oc(/C=C/c2ccccc2)nc2ccccc12,inactive
8,Cc1ccc(-n2ncc3c(Nc4cccc(C(=O)O)c4)ncnc32)cc1,0.953 µM (active)
9,COc1ccc(C(=O)/C=C/Nc2ccccn2)cc1,0.107 µM (active)
10,COc1ccc(NC(=O)C2CCN(c3ccc(Sc4ccc(C)cc4)nn3)CC2)c(OC)c1,inactive
11,COc1ccc(NS(=O)(=O)c2cc3c(cc2C)N(C(C)=O)CCO3)cc1,inactive
12,CC(=O)NC(CC(=O)Nc1cccc(S(=O)(=O)N2CCCC2)c1)c1ccccc1 (stereo not drawn),inactive
13,COc1ccc(NC(C(=O)Nc2cccc(C(C)=O)c2)c2ccccc2)cc1 (stereo not drawn),inactive
14,O=c1oc2ccc(C#CC3(O)CCCCC3)cc2cc1-n1cc(-c2ccsc2)nn1,inactive
15,Cc1ccccc1C(=O)Nc1cc(C)c(O)c(-c2nc3ccccc3o2)c1,inactive
16,CCN(CC)S(=O)(=O)c1ccc2[nH]c(=O)cc(C(=O)N(C)C3CCS(=O)(=O)C3)c2c1 (stereo not drawn),inactive
17,O=C(CSc1nnc(CNC(=O)c2ccccc2)n1-c1ccc(F)cc1)Nc1ccccc1F,inactive
18,Brc1ccc(CN2CC[C@H]3C=CCc4cccc(c43)C2)cc1,inactive
19,CSc1ccccc1C(=O)OCC(=O)N1CCN(C(C)=O)CC1,inactive
20,COc1ccc(CNC(=O)COC(=O)c2c(C)nn(-c3ccccc3)c2C)cc1OC,inactive
21,COc1ccccc1N1CCN(C(=O)C(=O)N/N=C/c2ccccc2F)CC1,inactive
22,CCCCN(CC)C(=S)Nc1ccc2nc3n(c(=O)c2c1)CCCCC3,inactive
23,O=C(NCc1ccccn1)c1cc(-c2ccccc2Cl)on1,10.7 µM (active)

row,SMILES,Potency
1,O.O.O.O=S(=O)([O-])OC[C@H]1O[C@@H](O[C@]2(COS(=O)(=O)[O-])O[C@H](OS(=O)(=O)[O-])[C@@H](OS(=O)(=O)[O-])[C@@H]2OS(=O)(=O)[O-])[C@H](OS(=O)(=O)[O-])[C@@H](OS(=O)(=O)[O-])[C@@H]1OS(=O)(=O)[O-].[Al],inactive
2,COc1cccc(CNC(=O)Cc2csc(Nc3nc(=S)[nH]c4ccccc34)n2)c1,inactive
3,Cc1ccc(Cl)cc1N1CCN(C(=O)CN2C(=O)COc3ccc(S(=O)(=O)N4CCOCC4)cc32)CC1,inactive
4,N=C1C(=O)OCC1c1ccccc1NC(=O)CN1CCCCC1 (stereo not drawn),inactive
5,CCOc1ccc(-n2c(SCC(=O)NCc3ccccc3)nc3n[nH]c(C)c3c2=N)cc1,inactive
6,Oc1oc(-c2ccccc2Br)nc1/C=N/c1ccccn1,7.57 µM (active)
7,O=C(/C=C/c1ccc(Cl)c([N+](=O)[O-])c1)c1cccnc1,inactive
8,Cc1ccc(Cn2ccc(NC(=O)C3C4CCC(C4)C3C(=O)O)n2)cc1 (stereo not drawn),inactive
9,O=C(Cc1cccs1)N(CC1CCCO1)C1(C(=O)NC2CCCCC2)CCCCC1 (stereo not drawn),inactive
10,Brc1ccc(C2CC(c3ccccc3)=Nc3ccccc3N2)cc1 (stereo not drawn),26.9 µM (active)
11,COc1ccc(CCC(=O)OCC(=O)Nc2ccc(C)c(S(=O)(=O)N(C)C)c2)cc1,inactive
12,COc1ccc(CC(=O)N2N=C(C)CC2(O)C(F)(F)F)cc1 (stereo not drawn),inactive
13,O=C(NCCC1=CCCCC1)c1ccc(-n2cncn2)cc1,15.1 µM (active)
14,COc1ccc(OC)c(/C(C)=N\NC(=O)c2cc3cc(Cl)ccc3n2C)c1,inactive
15,CN(CC#CCC(c1ccccc1)c1ccccc1)C(C)(C)C,inactive
16,Fc1ccc(COc2ccc(-c3nnco3)cc2)cc1,13.5 µM (active)
17,CCn1c(COc2c(C)cccc2C)nnc1SCc1nc2ccccc2c(=O)[nH]1,inactive
18,Cn1cc(S(=O)(=O)N2CCCCCC2)cc1C(=O)N1CCN(c2ccc(F)cc2)CC1,inactive
19,CC1(C)N=C(SCc2ccccc2Cl)c2ccccc2N1,inactive
20,Cc1ccc(NC(=O)CSc2nc3c([nH]c4ccccc43)c(=O)n2-c2ccccc2)c(C)c1,inactive
21,CC(C)CC(NS(=O)(=O)c1ccc2c(c1)oc(=O)n2C)C(=O)NCc1ccccc1Cl (stereo not drawn),inactive
22,COC(=O)c1ccc(N2CCOCC2)c(NC(=O)c2ccc3c(c2)OCCO3)c1,inactive
